# FAK blocker: FAK (human) kinase inhibition. Q05397. biochemical FAK kinase activity assay. inhibition, %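 (tested at 7 µM)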. 97,000 compounds, 0.84% hits; in the data active means inhibition above about 19%;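 further: 0% = DMSO and 100% = reference compound high control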
# Target sequence (Q05397 whole entry, looked up): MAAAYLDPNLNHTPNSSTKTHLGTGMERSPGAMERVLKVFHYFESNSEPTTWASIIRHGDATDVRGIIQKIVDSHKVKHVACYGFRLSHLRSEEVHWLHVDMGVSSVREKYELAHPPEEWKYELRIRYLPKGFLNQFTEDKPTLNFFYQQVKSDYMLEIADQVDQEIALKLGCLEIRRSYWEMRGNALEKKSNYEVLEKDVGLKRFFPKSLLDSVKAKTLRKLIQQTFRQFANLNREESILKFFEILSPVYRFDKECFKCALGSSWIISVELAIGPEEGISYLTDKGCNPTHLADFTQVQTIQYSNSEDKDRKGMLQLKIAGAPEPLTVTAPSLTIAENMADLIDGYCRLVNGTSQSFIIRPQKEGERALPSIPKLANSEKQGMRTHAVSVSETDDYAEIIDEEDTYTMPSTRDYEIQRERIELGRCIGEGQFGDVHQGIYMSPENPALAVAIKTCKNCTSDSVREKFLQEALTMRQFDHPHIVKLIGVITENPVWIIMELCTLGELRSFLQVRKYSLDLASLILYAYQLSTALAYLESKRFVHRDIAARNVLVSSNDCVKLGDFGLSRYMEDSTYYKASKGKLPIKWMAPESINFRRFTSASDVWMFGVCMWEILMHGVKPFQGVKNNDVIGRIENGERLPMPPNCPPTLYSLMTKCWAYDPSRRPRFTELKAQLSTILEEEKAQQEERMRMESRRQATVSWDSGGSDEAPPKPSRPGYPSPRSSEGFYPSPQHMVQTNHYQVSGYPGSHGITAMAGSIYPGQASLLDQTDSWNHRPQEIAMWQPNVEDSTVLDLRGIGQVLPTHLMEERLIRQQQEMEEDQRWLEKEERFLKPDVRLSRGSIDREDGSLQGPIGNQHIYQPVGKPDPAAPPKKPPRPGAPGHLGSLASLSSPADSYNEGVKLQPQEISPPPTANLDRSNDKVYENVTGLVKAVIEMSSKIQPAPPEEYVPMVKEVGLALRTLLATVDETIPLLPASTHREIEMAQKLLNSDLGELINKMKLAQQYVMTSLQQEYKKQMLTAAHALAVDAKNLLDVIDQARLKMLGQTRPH
# PTPN22 inh 2: blocks human PTPN22 phosphatase activity; Q9Y2R2; recombinant LYP catalytic domain, DiFMUP fluorescence; inhibition, % at 2 µM; 96,000 compounds, 0.21% hits; AID 640;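 active means inhibition at 2 µM at or above a set limit, the screen mean plus 3 SD, cut at about 24% in these data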;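 further: 0% = DMSO with enzyme and 100% = enzyme fully blocked by orthovanadate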
# PLAP activator: human PLAP activation; P05187; purified PLAP enzyme, luminescent substrate read-out; hits give high values; activation fold at 20 µM; 96,000 compounds, 1.2% hits; AID 696; in the data active means activation fold above about 2
# MRP reversal: compounds reversing MRP-mediated drug resistance. differential viability (reversal), % at 10 µM. H69AR cells + 2 uM doxorubicin, CellTiter-Glo, 72 h. 85,000 compounds, 0.04% hits;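 active means viability drop by adding the cancer drug above about 55%, with treated viability meeting a 40% cutoff, limit read from the data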;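 further: viability without doxorubicin minus viability with 2 µM doxorubicin for each compound; larger differential means the compound sensitizes cells more to doxorubicin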
# LYP act: increases human PTPN22 phosphatase activity; recombinant LYP, DiFMUP fluorescence; 0 = plate median, 100 = signal doubled; activation, % at 2 µM; 96,000 compounds, 0.11% hits; Q9Y2R2; AID 697;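 active means activation at 2 µM above a set limit, the mean plus 5 SD, cut at about 37% in these data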
# MRP1 act: activates MRP-1. H69AR cells + doxorubicin, viability rescue, CellTiter-Glo. 140,000 compounds, 0.61% hits. viability increase, % at 10 µM. AID 799;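 active means viability gain under doxorubicin at or above a set limit, the compound median plus 3 SD, cut at about 4.7% in these data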;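 further: MRP-1 overexpressing cells given doxorubicin 25 µM after compound pretreatment; 18-22 h compound pretreatment then 72 h with doxorubicin before readout; 0% = doxorubicin-only wells and 100% = vehicle-treated cells without doxorubicin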
# * = called active by the depositor; / = not tested or not shown. Most compounds without a hit are left out; they make up all but 2.2% or so of the library.
SMILES,FAK blocker,PTPN22 inh 2,PLAP activator,MRP reversal,LYP act,MRP1 act
Cc1nn(C)cc1C1C2=C(CC(C)(C)CC2=O)N(c2ccccc2)C2=C1C(=O)CC(C)(C)C2,2,-5,2*,/,4,-4
CNC(=O)N(O)C1N(C)C(=O)N(CC(=O)OC)C1(C)C (stereo not given),-1,-10,1,10,10,-2
Cc1cc(C)n2nc(SCc3nnc(SCc4ccccc4C)s3)nc2n1,-2,0,1.5,/,0,0
CCOC(=O)CCCCC(=O)c1[nH]c(=O)[nH]c1CSc1nc(-c2ccccc2)c(C#N)c(=O)[nH]1,-14,4,1.7,3,-1,6.4*
CCn1c(SCC(=O)N/N=C/c2c[nH]c3ccccc23)nnc1-c1ccc(C(C)(C)C)cc1,/,/,/,/,/,-3
COc1ccc(CC(=O)N2N=C(C)CC2(O)c2cccnc2)cc1OC (stereo not given),/,/,/,/,/,1
O=C(CC(Nc1ccc(F)cc1)C(=O)OCC(=O)c1cccs1)c1ccccc1 (stereo not given),/,/,/,/,/,5.2*
N#Cc1ccc(N2C(=O)[C@@H]3C(C(=O)c4ccc5ccccc5n4)=NN[C@@H]3C2=O)cc1,/,/,/,/,/,9.3*
CCn1c(SCC(=O)N(C(C)C)C(C)C)nnc1-c1cc2ccccc2cc1O,1,-2,2*,-2,1,-3
O=C(NNC(=S)Nc1ccc(Br)cc1Cl)c1ccncc1,/,/,/,/,/,-2
CN(C)CCCNC(=S)N1CCn2c(nc3ccccc32)C1,/,/,/,/,/,0
CCc1ccc(C(=O)N/N=C/c2cccc3ccccc23)nc1,/,/,/,/,/,-1
Cc1ccc(NC(=O)/C(Cl)=C/c2ccccc2)cc1C,/,/,/,/,/,-2
COCc1[nH]nc2c1C(c1ccccc1OC)C(C#N)=C(N)O2 (stereo not given),/,/,1,5,/,1
COc1ccc2nc(Nc3nc(C)c(CCC(C)C)c(=O)[nH]3)nc(C)c2c1,2,0,2.3*,11,-1,-2
Cc1ccc(CCNC(=O)C2CCCN(S(=O)(=O)c3c(C)noc3/C=C/N(C)C)C2)cc1 (stereo not given),-2,2,1.1,-3,-6,-1
Cc1ccc(S(=O)(=O)NC(=O)c2cc(C)n(-c3ccccc3)c2C)cc1,/,/,/,/,/,-2
CCc1ccc(-n2c(O)cnc2Nc2nc(C)cc(C)n2)cc1,/,3,2.7*,3,-5,2
CC(NC(=O)c1ccc(F)cc1)c1ccc2c(c1)CCCC2 (stereo not given),1,2,0.9,/,3,2
Cc1nc2ccc(NC(=O)c3cc([N+](=O)[O-])cc([N+](=O)[O-])c3Cl)cc2s1,/,/,/,/,/,-3
O=C(CSCc1ccc(Cl)cc1)NCc1ccccn1,/,/,/,/,/,0
CC1(C)CC(=O)C2=C(C1)N(c1ccc(F)cc1)C(=O)CC2c1ccccc1 (stereo not given),0,-2,1.5,12,3,-1
O=C(Nc1ccc(N2CCCCC2)c(C(=O)O)c1)c1ccco1,-2,4,0.9,-2,-7,-1
O=C(NCc1ccccc1)C(c1ccc(O)cc1)N(C(=O)Cn1nnc(-c2cccs2)n1)c1ccc2c(c1)OCCO2 (stereo not given),0,-2,/,-8,1,5.8*
N=C(N)SCc1ccccc1Cl,/,/,/,/,/,8.6*
SMILES,FAK blocker,PTPN22 inh 2,PLAP activator,MRP reversal,LYP act,MRP1 act
O=C(CN1C(=O)CCC1=O)Nc1nc(-c2ccccn2)cs1,0,-6,2.2*,17,2,-1
COc1ccc(NC(=O)CSc2nnc(CNC(=O)COc3ccc(Cl)cc3)o2)c(OC)c1,0,7,1,16,-7,4
Cc1cc(=O)[nH]c(-n2[nH]c3c(c2=O)CCCC3)n1,3,10,2.6*,/,-7,-2
Cc1ccc(NC(=O)CCSc2nnnn2-c2ccc3c(c2)OCO3)cc1C,3,-21,1.2,14,17,6.2*
COc1ccccc1C1C(C(=O)c2sc(C)nc2C)=C(O)C(=O)N1CCN1CCOCC1 (stereo not given),/,/,1.5,/,/,7.6*
CC(=O)Oc1ccc2c(=O)c(Oc3ccccc3)coc2c1OC(C)=O,/,/,/,/,/,1
Cc1cccc(N2CCN(C(=O)CCc3nc4ccccc4[nH]3)CC2C)c1 (stereo not given),-1,-11,2.2*,5,7,0
COc1ccc2c(c1)C(=NN)c1cc(OC)ccc1-2,5,-3,1,-17,0,-1
O=C(Cc1ccc(F)cc1)N/N=C/c1ccncc1,/,/,/,/,/,-3
CCc1cc(C(=O)NNC(=S)NCC2CCCO2)cs1 (stereo not given),-1,6,2.2*,/,-3,-1
CCc1ccc(NC(=O)C(C)OC(=O)c2ccc(N3CCCC3)c([N+](=O)[O-])c2)cc1 (stereo not given),/,/,/,/,/,0
CCC(Sc1nc(-c2ccccc2)c(C#N)c(=O)[nH]1)C(=O)Nc1nnc(C)s1 (stereo not given),-5,7,1.1,/,-2,6.4*
COC(=O)N/N=C/c1ccc(-c2cc(Cl)cc(Cl)c2)o1,/,/,/,/,/,8.5*
Cc1nc(CSc2nc3[nH]ncc3c(=O)n2-c2ccccc2)cs1,1,10,2.3*,-11,-11,1
Cc1cccc(C(=O)NNC2=C(C(=O)C(F)(F)F)CCC2)c1O,-4,14,2.3*,-10,-12,-5
CC(NC(=O)/C(C#N)=C1\N=C(NC(=O)c2cccs2)c2ccccc21)c1ccccc1 (stereo not given),/,/,/,/,/,-4
Cc1cccc(NC(=S)NCC(c2cccnc2)N(C)C)c1C (stereo not given),/,/,/,/,/,-2
Cc1ccc(NC(=O)NNC(=O)C2CC(c3cccnc3)=NO2)cc1 (stereo not given),-4,-1,2*,/,3,-1
COc1cccc(NC(=O)Cn2c(-c3cncs3)nc3ccccc32)c1,-1,-5,2*,4,3,-2
COc1ccccc1C1C(C#N)=C(N)Oc2cc(C)n(CCCn3ccnc3)c(=O)c21 (stereo not given),5,-16,2*,2,13,0
Cc1ccc(C(=O)c2ccc(N3CCOCC3)c(F)c2)cc1,0,-10,/,4,9,0
CCN(CC)c1cc2nc(C)n(Cc3ccccc3)c(=O)c2cc1NC(=O)C1CC1,-1,2,/,-6,-3,4.8*
C/C(=N\NC(=O)C1CCCN(S(=O)(=O)c2ccccc2)C1)c1ccccn1 (stereo not given),-2,4,2*,/,0,0
COc1ccc(-n2c(COc3ccc4ccccc4c3)nnc2SCC(=O)NCc2ccco2)cc1,-2,7,2*,8,-8,-2
Cc1csc2nc(CCNS(=O)(=O)c3cccs3)cn12,-1,-10,2.9*,-10,9,-1
CC(=O)N1CCN=C1SCc1ccccc1F,/,/,0.9,15,/,5.1*
Cc1nn(CCC(=O)NNC(=S)Nc2ccc(Cl)cc2)c(C)c1[N+](=O)[O-],-3,-27,/,11,26,-1
Cc1cc2c(c(=O)n1CCCn1ccnc1)C(c1ccco1)C(C#N)=C(N)O2 (stereo not given),-1,-12,1.1,5,10,1

# High-throughput results from PubChem.
